Measured values published in PubChem BioAssay (NCI).
About 83,000 compounds went through this panel and 20% of them were active in at least one assay; those are over-represented in the sample as a whole.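 Results are percent growth after 48 hours of single-concentration exposure. 100 means growth as in untreated cells, lower positive values show inhibition; negative values down to -100 show cell death.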 Unmarked numbers belong to inactive results. Calls of active or inactive are those of the source. How the source made its calls: active means growth percent below 10; inactive means the rest.

Tests used:
Experiment in all cases: NCI-60 one-dose screen, 48 h (100 = growth as untreated, 0 = no growth, -100 = all killed)
Conditions in all cases: 10 µM unless noted
[1] = system: SR leukemia
[2] = system: RPMI-8226 leukemia
[3] = system: OVCAR-8 ovarian
[4] = system: OVCAR-5 ovarian
[5] = system: OVCAR-4 ovarian
[6] = system: SK-OV-3 ovarian
[7] = system: IGROV1 ovarian
[8] = system: OVCAR-3 ovarian
[9] = system: NCI/ADR-RES ovarian
[10] = system: HS 578T breast

Compound	growth [1]	growth [2]	growth [3]	growth [4]	growth [5]	growth [6]	growth [7]	growth [8]	growth [9]	growth [10]
CS(=O)(=O)Nc1cc(-c2ccc3ncnc(Nc4ccc5c(cnn5Cc5cccc(F)c5)c4)c3c2)cnc1Cl	4.76% (active)	-24.4% (active)	28.1%	7.19% (active)	26.4%	-17.7% (active)	-51.2% (active)	-5.45% (active)	78.2%	
NC(Cc1ccc(O)c([N+](=O)[O-])c1)C(=O)O (configuration not stated)	89.1%	95%	103%	107%	95.2%	115%	85%	105%	99%	
O=C(Nc1ccc(Oc2cccc(Cl)c2)c(Cl)c1)c1cnccn1	26.3%	18.1%	28%	60.4%	38.9%	83.3%		-7.23% (active)	14.8%	18.7%
CCc1ccccc1-n1c(-c2ccc(OC)cc2)cc(-c2ccc(OC)cc2)c(C#N)c1=O	98.4%	105%	41.7%	92.7%	85.9%	54%		82.2%	72.4%	17.9%
COc1ccc(C/C(C)=C(\c2ccc(Cl)cc2)c2ccc(OCCN3CCCCC3)cc2)cc1	80.6%	90.6%	94.9%	81.4%	102%	103%	99.9%	114%	108%	
CC(=O)N1N=C(c2ccc(Nc3nc(Nc4ccccc4)nc(Nc4ccccc4)n3)cc2)CC1c1cccc([N+](=O)[O-])c1 (configuration not stated)	83.8%	68%	92.6%	87.6%	91.2%	103%	79.4%	98.1%	94.7%	
C=C1C(=O)O[C@H]2[C@H]1CC/C(COC(=O)C(=O)c1cn(C)c3ccc(Cl)cc13)=C\CC[C@@]1(C)O[C@@H]21	2.71% (active)	-33.7% (active)	-23.9% (active)	-47.6% (active)	-61.2% (active)	-35.4% (active)		-86.3% (active)	-3.58% (active)	-16.9% (active)
N#Cc1ccc2c(c1)C(=O)c1c-2n(CCCN)c(=O)c2cc([N+](=O)[O-])ccc12	-52% (active)	-45.5% (active)	-71.6% (active)	16.6%	-82% (active)	-100% (active)		-96.4% (active)	-36.3% (active)	-77.7% (active)
O=C1C(=O)N(Cc2ccc(-c3ccccc3)cc2)c2ccc(OC(F)(F)F)cc21	2.04% (active)	-5.6% (active)	23.6%	37.3%	36.3%	98.1%		24.7%	32.6%	11.2%
O=C(/C=C/c1ccco1)Nc1ncc(Cc2cccc(C(F)(F)F)c2)s1	9.93% (active)	12.4%	8.79% (active)	30.3%	4.64% (active)	16.9%		-33.3% (active)	-4.7% (active)	0.428% (active)
Cc1cccc(/C=C/c2c(C(=O)/C=C/c3ccccc3)c(C)nc3ccccc23)c1	11.8%	-11.6% (active)	-13.7% (active)	-37.9% (active)	2.06% (active)		-27.6% (active)	-50.6% (active)	-8.03% (active)	18.9%
O=C(Nc1cccc(Cl)c1)Nc1cccc(Cn2c(=O)[nH]c3ccc(Oc4ncccn4)cc3c2=O)c1	21.4%	25.3%	37.4%	81.7%	13.3%		62%	33.5%	95.5%	51.8%
CCOC(=O)Cc1cnc(N/N=C(\C)c2cc3ccccc3o2)s1	106%	98.6%	94%	99.7%	93.5%		87.4%	107%	103%	100%
CCCCC1=C(P(=O)(O)O)N[C@H](C(=O)O)CS1	96.4%	99.7%	95.5%	94.4%	91.3%		94.3%	106%	108%	109%
CC1=C2[C@@H](CC1)[C@]1(C)O[C@@](C(C)C)(C[C@H]1OC(=O)[C@H](C)O)[C@H]2OC(=O)/C=C/c1ccccc1	71.9%	65.6%	10.2%	97.9%	81.7%		97.4%	91.1%	4.27% (active)	-2.45% (active)
Nc1ncc(-c2ccc3ncnc(Nc4cccc(Cl)c4)c3c2)cn1	33.6%	44.5%	46.8%	26.4%	70%	-10% (active)		27.3%	52.2%	16.4%
CC(=O)Oc1ccc(/C(=C(\C)c2ccc(Cl)cc2)c2ccc(OCCN3CCCCC3)cc2)cc1	-27.3% (active)	9.5% (active)	57.1%	75.1%	57.1%		61.8%	66.7%	50%	52.9%
O=C(/C=C(/C=C/c1ccc2[nH]ccc2c1)OB(F)F)/C=C/c1ccc2[nH]ccc2c1	2.78% (active)	-31.2% (active)	-29.9% (active)	15.4%	2.28% (active)		5.09% (active)	-16.2% (active)	14.3%	31.4%
Cc1cc(C(=O)Nc2ncc(Cc3cccc(C(F)(F)F)c3)s2)c2ccccc2n1	9.35% (active)	33.9%	43.4%	47.7%	42.4%		31.5%	13.3%	16.4%	-0.594% (active)
Cc1c[n+](Cc2ccc3ccccc3c2)cn1Cc1ccc2ccccc2c1	-47.2% (active)	-42.4% (active)	2.04% (active)	27.1%	-7.39% (active)		-16.3% (active)	-2.44% (active)	101%	46.8%
COc1ccc(Nc2nc(-c3cc(O)c(C)c(C)c3O)cs2)cc1	37.1%	33.6%	70.7%	103%	73.7%		66.5%	10.5%	23%	76.7%
CCCNC(=O)Nc1ccc2cc3ccc(NC(=O)NCCC)cc3nc2c1	37.2%	76.1%	74.5%	90.1%	65.2%	95.1%		70.1%	96.9%	48.4%
Cc1nc2sc(C(=O)Nc3ccc(Br)cc3)c(N)c2cc1C(O)c1ccccc1 (configuration not stated)	14.9%	55.4%	75.2%	92%	59.3%			73.9%	59.7%	74.1%
COc1ccc(Nc2ncc(Br)c(NCCCNC(=O)c3cccs3)n2)cc1	31.5%	27.3%	32.7%	60.6%	57.7%		21%	26.6%	46.5%	30.9%
NC(=O)C(=O)c1ccccc1NC=O	113%	105%	95.4%	102%	98.4%		94.8%	110%	89.6%	109%
CCn1c(SCC(=O)N/N=C(\C)c2ccc(Cl)cc2)nc2c1c(=O)n(C)c(=O)n2C	93.4%	103%	99.9%	99%	99.8%	109%		115%	102%	94.4%
CC(=O)c1c(C)nc2ccccc2c1/C=C/c1ccc(F)cc1	81.2%	66.5%	92.9%	97.7%	76.7%		85.1%	92.9%	67.6%	91.9%
